A short description of assay [1]: qHTS RealTime-Glo MT Cell Viability Assay in HEK293 cells - 40 hour (AID 1224874). Also: nearly all actives have a fitted effect of over 50% in size. Also: potency is read from the fitted curve at half-maximal effect. Particulars: RealTime-Glo luminescence; max response: stronger effect = lower value. The procedure, abridged: (§1)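 HEK293 cells mixed with RealTime-Glo reagents (NanoLuc plus cell-permeant prosubstrate) at 600 cells/well, preincubated 5 h at 37 C/5% CO2, then given 23 nL compound in DMSO. Nonlytic luminescence from viable cells was read at 0, 8, 16, 24, 32 and 40 h.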
A general note: In qHTS, concentration-response curves come from the screen itself.

Assay [2] in a line: A CellTox Green Cytotoxicity Assay to monitor cytotoxicity in HEK293 cells - 24 hour (AID 1224875). Also: nearly all actives have a fitted effect of over 45% in size. Also: potency is read from the fitted curve at half-maximal effect. As to activity change: series mostly up to about 77 µM. The procedure, abridged: (§2)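 HEK293 cells premixed with CellTox Green dye were seeded at 600 cells/well and left 5 h at 37 C/5% CO2 before pin transfer of 23 nL compound in DMSO. Fluorescence from dye bound to dead-cell DNA was read during 40 h treatment.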
The nature of assay [3]: A CellTox Green Cytotoxicity Assay to monitor cytotoxicity in HepG2 cells - 16 hour (AID 1224876). Also: nearly all actives have a fitted effect of over 45% in size. Also: potency is read from the fitted curve at half-maximal effect. The procedure, abridged:
(§3)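 HepG2 cells were seeded together with the CellTox Green dye at 600 cells/well, left 5 h at 37 C/5% CO2, then given compounds in DMSO. Fluorescence from dye bound to dead-cell DNA was read repeatedly over 40 h of treatment at 37 C.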

Assay [4] can be described thus: qHTS RealTime-Glo MT Cell Viability Assay in HepG2 cells - 32 hour (AID 1224877). Also: nearly all actives have a fitted effect of over 55% in size. Also: potency is read from the fitted curve at half-maximal effect. In short, it runs like this: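 qHTS, HepG2, 600 cells/well, RealTime-Glo (NanoLuc + prosubstrate) added with cells; 5 h preincubation; DMSO compound addition; 37 C; luminescence at 0/8/16/24/32/40 h.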
Assay [5] in a line: A CellTox Green Cytotoxicity Assay to monitor cytotoxicity in HepG2 cells - 40 hour (AID 1224879). Also: nearly all actives have a fitted effect of over 40% in size. Also: potency is read from the fitted curve at half-maximal effect. In short, it runs like this:
as §3

Assay [6] is described as follows: qHTS RealTime-Glo MT Cell Viability Assay in HEK293 cells - 0 hour (AID 1224880). Also: top concentration of the series differs between compounds; nearly all actives have a fitted effect of over 45% in size. In short, it runs like this:
as §1

Assay [7] is described as follows: A CellTox Green Cytotoxicity Assay to monitor cytotoxicity in HepG2 cells - 0 hour (AID 1224882). Also: nearly all actives have a fitted effect of over 35% in size. The procedure, abridged:
as §3

Assay [8] can be described thus: A CellTox Green Cytotoxicity Assay to monitor cytotoxicity in HepG2 cells - 32 hour (AID 1224883). Also: nearly all actives have a fitted effect of over 50% in size. Also: potency is read from the fitted curve at half-maximal effect. In short, it runs like this:
as §3

Assay [9] can be described thus: A CellTox Green Cytotoxicity Assay to monitor cytotoxicity in HEK293 cells - 32 hour (AID 1224881). Also: nearly all actives have a fitted effect of over 40% in size. Also: potency is read from the fitted curve at half-maximal effect. In short, it runs like this:
as §2

Assay [10] is described as follows: A CellTox Green Cytotoxicity Assay to monitor cytotoxicity in HepG2 cells - 24 hour (AID 1224878). Also: nearly all actives have a fitted effect of over 45% in size. Also: potency is read from the fitted curve at half-maximal effect. In short, it runs like this:
as §3

The structures appear in SMILES notation. A number with no mark means an inactive call. Results filed as inconclusive are left out. Active and inactive are the calls of the source. Calls follow the shape of the dose curve; as a rule, active = well fitted curve in the direction sought with a large enough effect in the repeat runs; inconclusive = weak or mixed curves; inactive = no such curve, though single readings can be large; an effect the other way counts as inactive or inconclusive.
% is scaled to controls: 0 for no effect and ±100 for the full control effect.

Consider `c1ccc2cc3c4ccccc4c4ccccc4c3cc2c1`, for which the max response in [1] was -2.98%. Moreover, the Potency entry in assay [2], in assay [3], in assay [4], in assay [6] and in assay [7] was “inactive” each time. Besides, the Potency in assay [5] and in assay [8] was 13.9 µM (active) in each case.
Turning to `C/C(=C\c1ccc(C(=O)O)cc1)c1ccc2c(c1)C(C)(C)CCC2(C)C`, the max response in [1] was -17.3%. For the same molecule, the Potency entry in assay [2], in [3], in assay [4], in [5], in assay [6] and in [9] was “inactive” throughout. In addition, the Potency result in assay [7] and in [8] was “inactive” in each case.
With `CN(C[C@@H](CC[N+]12CCC(C3CCCCC3)(CC1)CC2)c1ccc(Cl)c(Cl)c1)C(=O)c1cc(C(F)(F)F)cc(C(F)(F)F)c1`, the Potency in assay [1] is 2.19 µM (active); in assay [2], 24.5 µM (active); in assay [3] it was 24.5 µM (active); in assay [4], 24.5 µM (active); in assay [10] it was 24.5 µM (active); in [5], 24.5 µM (active). Moreover, the Potency in assay [9] was 34.7 µM (active); in assay [8], 24.5 µM (active). Moreover, the Potency entry in assay [6] is “inactive”.
Regarding `COc1cc2ncnc(Nc3cccc(Cl)c3)c2cc1OC`, the max response in assay [1] was -0.219%. For the same molecule, the activity change in assay [2] was -0.939% [at 15.8 µM, stronger effect = higher value]. For the same molecule, the cytotoxicity increase in [3] was -17.7% [at 15.8 µM]; in assay [5], -19.3% [at 15.8 µM]; in assay [9], 0.0774% [at 15.8 µM]; in assay [8], -17.4% [at 15.8 µM]. Also, the activity change, negative = cytotoxic in assay [4] is 8.78% [at 15.8 µM]. Further, in assay [10], the cytotoxicity is -17.9% [at 15.8 µM]. For the same molecule, the activity change, negative = cytotoxicity in assay [6] was -2.52% [at 15.8 µM].
On to `C=CCc1cc(S(=O)(=O)c2ccc(O)c(CC=C)c2)ccc1O`, for which the Potency in assay [1] was 24.5 µM (active). Also, the Potency entry in assay [2], in assay [3], in assay [5], in [9], in assay [7] and in assay [8] was “inactive” throughout.
As for `Nc1ccc(Cl)c([N+](=O)[O-])c1`, the max response in [1] is -19.2%. Besides, the Potency result in assay [2], in assay [3], in assay [4], in assay [5], in assay [6] and in assay [9] was “inactive” each time. Also, the Potency result in [7] and in assay [8] was “inactive” in each case.
Regarding `CSc1nnc(C(C)(C)C)c(=O)[nH]1`, the max response in [1] is 1.65%. In addition, the Potency entry in assay [2], in assay [3], in assay [4], in assay [5], in assay [6] and in assay [9] was “inactive” each time. Further, the Potency result in [8] is “inactive”.
Turning to `c1ccc2c(c1)-c1ccc3ccc4cccc5cc-2c1c3c45`, the max response in assay [1] was 8.42%. For the same molecule, the Potency result in [2], in assay [3], in assay [4] and in [6] was “inactive” throughout. Also, the Potency in assay [5] is 9.52 µM (active).
Turning to `N#Cc1ccc(C/C(=N/NC(=O)Nc2ccc(OC(F)(F)F)cc2)c2cccc(C(F)(F)F)c2)cc1`, the max response in [1] is -2.78%. Also, the Potency entry in assay [2], in [3], in [5], in [6], in assay [9] and in [7] was “inactive” in each case. Besides, the Potency result in assay [8] is “inactive”.
With `Clc1cccc(Cl)n1`, in assay [1], the max response is 3.2%. Also, the Potency entry in assay [2], in assay [3], in [4], in assay [5], in assay [6] and in [9] was “inactive” in each case. In addition, the Potency entry in assay [7] and in assay [8] was “inactive” in each case.
`CC(Cc1ccc(O)c(O)c1)C(C)Cc1ccc(O)c(O)c1` (stereo unspecified): the Potency in assay [1] was 38.9 µM (active); in assay [3], 49 µM (active); in assay [4] it was 49 µM (active); in assay [5] it was 43.6 µM (active); in assay [8] it was 43.6 µM (active). Besides, the Potency entry in [2], in assay [6] and in assay [9] was “inactive” in each case.
`CCOC(=O)[C@H](O)[C@@H](O)C(=O)OCC`: in assay [1], the max response was 5.68%. In addition, the Potency entry in [2], in [4], in assay [10], in [5], in assay [6] and in assay [9] was “inactive” in each case. Further, the Potency entry in assay [7] and in assay [8] was “inactive” in each case.
For `CCN(CC)c1ccc(N=Nc2ccccc2)cc1`, the Potency in [1] is 54.9 µM (active). Also, the Potency entry in assay [2], in assay [3], in [4], in assay [5], in assay [9] and in assay [8] was “inactive” each time.
For `CC(=O)[C@]1(O)Cc2c(O)c3c(c(O)c2[C@@H](O[C@H]2C[C@H](N)[C@H](O)[C@H](C)O2)C1)C(=O)c1ccccc1C3=O`, the Potency is 0.0601 µM (active) in assay [1], 21.3 µM (active) in [3] and 23.9 µM (active) in assay [8]. The Potency entry in [2], in assay [6] and in assay [9] was “inactive” in each case.
Consider `CCOC(=O)[C@H](C)O`, for which the max response in assay [1] is 7.55%. The Potency entry in [2], in assay [3], in [4], in assay [10], in assay [5] and in [6] was “inactive” throughout. Moreover, the Potency result in [9] and in [8] was “inactive” throughout.
In the case of `NC(=O)C1CO1` (stereo unspecified), the max response in assay [1] is 3.16%. The Potency result in [2], in [4], in assay [10], in [5], in assay [6] and in assay [9] was “inactive” in each case. Besides, the Potency entry in assay [7] and in [8] was “inactive” in each case.
Turning to `Cc1ccc2sc3cccc(C)c3c2c1`, in [1], the max response is 12.7%. Besides, the Potency entry in assay [2], in [4], in [10], in assay [5], in assay [6] and in assay [9] was “inactive” each time. In addition, the Potency entry in assay [7] and in assay [8] was “inactive” in each case.
Consider `CCc1cccc(C)c1N(C(=O)CS(=O)(=O)O)C(C)COC` (stereo unspecified), for which the max response in assay [1] was -1.03%. Moreover, the Potency entry in [2], in assay [4], in assay [5], in assay [6], in assay [9] and in [7] was “inactive” throughout. In assay [8], the Potency result is “inactive”.
With `CCCCC/C=C\C=C\C(=O)OCC`, the Potency in assay [1] was 57.2 µM (active); in [10], 22.8 µM (active); in assay [5] it was 36.1 µM (active); in assay [8], 25.6 µM (active). Moreover, the Potency entry in assay [2], in assay [6] and in assay [7] was “inactive” throughout.
`O=S(=O)(c1ccc(OCc2ccccc2)cc1)c1ccccc1O`: the Potency in assay [1] is 19.5 µM (active). Further, the Potency result in assay [2], in assay [4], in assay [6] and in assay [9] was “inactive” each time.
In the case of `COc1cc([C@@H]2c3cc4c(cc3[C@@H](O[C@@H]3O[C@@H]5CO[C@@H](C)O[C@H]5[C@H](O)[C@H]3O)[C@H]3COC(=O)[C@H]23)OCO4)cc(OC)c1O`, the Potency in assay [1] is 0.684 µM (active); in assay [10], 48.4 µM (active); in assay [5], 48.4 µM (active); in [8], 48.4 µM (active). Further, the Potency result in assay [2], in assay [6], in assay [9] and in assay [7] was “inactive” throughout.
Regarding `COc1c(Br)cc(Br)c(C)c1Br`, the max response in [1] is 1.46%. The Potency result in assay [2], in assay [4], in assay [6], in [9] and in [7] was “inactive” in each case.
With `CCCCCCCCCC[N+](C)(CCCCCCCCCC)CCC[Si](OC)(OC)OC`, the Potency is 27.5 µM (active) in assay [1]; 38.9 µM (active) in [2]; 49 µM (active) in [4]; 21.9 µM (active) in [10]; 19.5 µM (active) in [5]; 24.5 µM (active) in assay [9]. Also, the Potency in assay [8] is 21.9 µM (active). For the same molecule, the Potency entry in assay [7] was “inactive”.

For the origin of these results see PubChem BioAssay (Tox21).
